Results taken from PubChem BioAssay AID1159580 (chemical genetic matrix, 2015).
The campaign covered roughly 5,500 compounds. About 2,000 (36%) were called active. Not shown: some 18% with an inconclusive outcome. No stated cut-off is given here; in the data, active means normalized growth mostly below about 0.91 (no sharp cut-off); inconclusive means no clear call, values can overlap the other calls; inactive means mostly above about 0.92. Some of the results follow.

Assay: chemical genetic growth profiling, strain panel (AID 1159580);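 further: tested at 20 µM; growth read once vehicle control cultures reached saturation at 30 °C; 1 = growth at the plate median or of vehicle wells; lower values mean less growth of the strain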
Settings: growth OD

Measured: normalized growth

NCC(=O)CCC(=O)O
inactive: S. cerevisiae deletion strains, locus YJR075W, strain HOC1, active compounds read low 1.02 | S. cerevisiae deletion strains, locus YKL009W, strain mrt4, active compounds read low 1.07 | S. cerevisiae deletion strains, locus YKL068W, active compounds read low 0.995 | S. cerevisiae deletion strains, locus YKL085W, strain MDH1 (second series), active compounds read low 0.997 | S. cerevisiae deletion strains, locus YKL085W, strain MDH1, active compounds read low 0.997 | S. cerevisiae deletion strains, locus YKL160W, strain elf1, active compounds read low 0.98 | S. cerevisiae deletion strains, locus YKL190W, strain CNB1, active compounds read low 1.01 | S. cerevisiae deletion strains, locus YKR001C, strain vps1, active compounds read low 0.982 | S. cerevisiae deletion strains, locus YKR026C, strain gcn3, active compounds read low 0.981 | S. cerevisiae deletion strains, locus YKR091W, strain srl3, active compounds read low 0.981 | S. cerevisiae deletion strains, locus YLL001W, strain dnm1, active compounds read low 0.93 | S. cerevisiae deletion strains, locus YLL026W, active compounds read low 0.982 | S. cerevisiae deletion strains, locus YLL041C, strain sdh2, active compounds read low 0.987 | S. cerevisiae deletion strains, locus YLR027C, strain aat2, active compounds read low 0.98 | S. cerevisiae deletion strains, locus YLR039C, strain RIC1, active compounds read low 1.03 | S. cerevisiae deletion strains, locus YLR058C, strain SHM2, active compounds read low 1.01 | S. cerevisiae deletion strains, locus YLR102C, strain apc9, active compounds read low 0.983 | S. cerevisiae deletion strains, locus YLR113W, strain HOG1, active compounds read low 1.03 | S. cerevisiae deletion strains, locus YLR221C, strain rsa3, active compounds read low 1.03 | S. cerevisiae deletion strains, locus YLR258W, strain gsy2, active compounds read low 0.994 | S. cerevisiae deletion strains, locus YLR262C, strain YPT6 (second series), active compounds read low 0.958 | S. cerevisiae deletion strains, locus YLR262C, strain YPT6, active compounds read low 1.05 | S. cerevisiae deletion strains, locus YLR268W, strain sec22, active compounds read low 0.953 | S. cerevisiae deletion strains, locus YLR320W, strain mms22, active compounds read low 0.976 | S. cerevisiae deletion strains, locus YLR330W, strain CHS5, active compounds read low 1.01 | S. cerevisiae deletion strains, locus YLR342W, strain FKS1 (second series), active compounds read low 1.03 | S. cerevisiae deletion strains, locus YLR342W, strain FKS1, active compounds read low 0.959 | S. cerevisiae deletion strains, locus YLR357W, strain rsc2, active compounds read low 0.954 | S. cerevisiae deletion strains, locus YLR370C, strain arc18, active compounds read low 1.01 | S. cerevisiae deletion strains, locus YLR371W, strain rom2, active compounds read low 0.988 | S. cerevisiae deletion strains, locus YLR384C, strain iki3, active compounds read low 0.997 | S. cerevisiae deletion strains, locus YLR418C, strain cdc73, active compounds read low 0.994 | S. cerevisiae deletion strains, locus YML016C, strain PPZ1, active compounds read low 1.01 | S. cerevisiae deletion strains, locus YML032C, strain rad52, active compounds read low 0.981 | S. cerevisiae deletion strains, locus YML120C, strain ndi1, active compounds read low 0.983 | S. cerevisiae deletion strains, locus YML124C, strain tub3, active compounds read low 0.997 | S. cerevisiae deletion strains, locus YMR058W, strain fet3, active compounds read low 0.984 | S. cerevisiae deletion strains, locus YMR078C, strain ctf18, active compounds read low 0.991 | S. cerevisiae deletion strains, locus YMR125W, strain sto1, active compounds read low 0.977 | S. cerevisiae deletion strains, locus YMR129W, active compounds read low 0.99 | S. cerevisiae deletion strains, locus YMR205C, strain PFK2, active compounds read low 0.976 | S. cerevisiae deletion strains, locus YMR223W, strain ubp8, active compounds read low 0.998 | S. cerevisiae deletion strains, locus YMR231W, strain pep5, active compounds read low 0.972 | S. cerevisiae deletion strains, locus YMR263W, strain SAP30, active compounds read low 1.01 | S. cerevisiae deletion strains, locus YMR307W, strain GAS1, active compounds read low 1.05 | S. cerevisiae deletion strains, locus YNL067W, strain RPL9B, active compounds read low 0.997 | S. cerevisiae deletion strains, locus YNL071W, strain lat1, active compounds read low 0.995 | S. cerevisiae deletion strains, locus YNL128W, strain TEP1, active compounds read low 1.02 | S. cerevisiae deletion strains, locus YNL153C, strain GIM3, active compounds read low 1 | S. cerevisiae deletion strains, locus YNL183C, strain NPR1, active compounds read low 0.986 | S. cerevisiae deletion strains, locus YNL209W, strain ssb2, active compounds read low 0.997 | S. cerevisiae deletion strains, locus YNL233W, strain BNI4, active compounds read low 1.02 | S. cerevisiae deletion strains, locus YNL248C, strain rpa49, active compounds read low 1 | S. cerevisiae deletion strains, locus YNL250W, strain rad50, active compounds read low 0.993 | S. cerevisiae deletion strains, locus YNL271C, strain bni1, active compounds read low 0.98 | S. cerevisiae deletion strains, locus YNL298W, strain CLA4, active compounds read low 0.984 | S. cerevisiae deletion strains, locus YNL307C, strain MCK1, active compounds read low 1 | S. cerevisiae deletion strains, locus YNL322C, strain KRE1 (second series), active compounds read low 0.964 | S. cerevisiae deletion strains, locus YNL322C, strain KRE1, active compounds read low 1.02 | S. cerevisiae deletion strains, locus YNR049C, strain mso1, active compounds read low 0.981 | S. cerevisiae deletion strains, locus YNR052C, strain pop2, active compounds read low 0.988 | S. cerevisiae deletion strains, locus YOL006C, strain TOP1, active compounds read low 0.983 | S. cerevisiae deletion strains, locus YOL012C, strain htz1 0.968 | S. cerevisiae deletion strains, locus YOL147C, strain pex11, active compounds read low 0.993 | S. cerevisiae deletion strains, locus YOR001W, strain rrp6, active compounds read low 0.994 | S. cerevisiae deletion strains, locus YOR061W, strain CKA2, active compounds read low 1.01 | S. cerevisiae deletion strains, locus YOR069W, strain VPS5, active compounds read low 1.01 | S. cerevisiae deletion strains, locus YOR070C, strain gyp1, active compounds read low 0.989 | S. cerevisiae deletion strains, locus YOR080W, strain dia2, active compounds read low 0.976 | S. cerevisiae deletion strains, locus YOR083W, strain WHI5, active compounds read low 0.954 | S. cerevisiae deletion strains, locus YOR106W, strain vam3, active compounds read low 0.956 | S. cerevisiae deletion strains, locus YOR136W, strain idh2, active compounds read low 0.992 | S. cerevisiae deletion strains, locus YOR144C, strain elg1, active compounds read low 0.986 | S. cerevisiae deletion strains, locus YOR184W, strain ser1, active compounds read low 0.976 | S. cerevisiae deletion strains, locus YOR231W, strain MKK1, active compounds read low 1.04 | S. cerevisiae deletion strains, locus YOR265W, strain rbl2, active compounds read low 0.988 | S. cerevisiae deletion strains, locus YOR270C, strain vph1, active compounds read low 1.01 | S. cerevisiae deletion strains, locus YOR290C, strain snf2, active compounds read low 1.01 | S. cerevisiae deletion strains, locus YOR316C, strain cot1, active compounds read low 0.989 | S. cerevisiae deletion strains, locus YPL051W, strain arl3, active compounds read low 0.997 | S. cerevisiae deletion strains, locus YPL055C, strain LGE1, active compounds read low 1.03 | S. cerevisiae deletion strains, locus YPL078C, strain atp4, active compounds read low 0.948 | S. cerevisiae deletion strains, locus YPL106C, strain sse1, active compounds read low 0.998 | S. cerevisiae deletion strains, locus YPL240C, strain hsp82, active compounds read low 0.985 | S. cerevisiae deletion strains, locus YPL241C, strain CIN2, active compounds read low 1 | S. cerevisiae deletion strains, locus YPL256C, strain CLN2, active compounds read low 1.03 | S. cerevisiae deletion strains, locus YPR119W, strain clb2, active compounds read low 0.983 | S. cerevisiae deletion strains, locus YPR141C, strain kar3, active compounds read low 0.993 | S. cerevisiae deletion strains, locus YPR163C, strain tif3, active compounds read low 0.981 | S. cerevisiae deletion strains, locus YPR167C, strain met16, active compounds read low 0.986 | S. cerevisiae deletion strains, strain wtn01, active compounds read low 0.99 | S. cerevisiae strains, strain wild type, active compounds read low 1.01
